Records with an inconclusive call do not appear. Activity calls are given as the source filed them. Unless noted, calls follow the shape of the dose curve; as a rule, active = well fitted curve in the direction sought with a large enough effect in the repeat runs; inconclusive = weak or mixed curves; inactive = no such curve, though single readings can be large; an effect the other way counts as inactive or inconclusive.
Legend:
[1] = A CellTox Green Cytotoxicity Assay to monitor cytotoxicity in HEK293 cells - 32 hour (AID 1224881); also: nearly all actives have a fitted effect of over 40% in size; also: potency is read from the fitted curve at half-maximal effect
In short: (§1)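 Fluorescence intensity, read at 0, 8, 16, 24, 32 and 40 h of compound treatment, reflected dye binding to DNA of dead HEK293 cells; compounds (23 nL, DMSO) were added 5 h after plating cells with reagent.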

[2] = A CellTox Green Cytotoxicity Assay to monitor cytotoxicity in HepG2 cells - 0 hour (AID 1224882); also: nearly all actives have a fitted effect of over 35% in size
In short: (§2)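 Using 1536-well format, dye-containing HepG2 suspension was seeded, allowed 5 h at 37 C/5% CO2, dosed by pintool with compounds, positive and negative controls, and imaged for fluorescence across 40 h.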

[3] = A CellTox Green Cytotoxicity Assay to monitor cytotoxicity in HepG2 cells - 32 hour (AID 1224883); also: nearly all actives have a fitted effect of over 50% in size; also: potency is read from the fitted curve at half-maximal effect
In short: as §2

[4] = A CellTox Green Cytotoxicity Assay to monitor cytotoxicity in HEK293 cells - 8 hour (AID 1224884); also: nearly all actives have a fitted effect of over 35% in size; also: potency is read from the fitted curve at half-maximal effect
In short: as §1

[5] = qHTS RealTime-Glo MT Cell Viability Assay in HepG2 cells - 16 hour (AID 1224885); also: nearly all actives have a fitted effect of over 50% in size
In short: (§3)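 Tox21 10K library screened in qHTS format on HepG2 cells carrying RealTime-Glo reagents. Compounds were added after a 5 h preincubation, and the luminescent signal from continuous culture was measured repeatedly during 40 h treatment.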

[6] = qHTS RealTime-Glo MT Cell Viability Assay in HEK293 cells - 24 hour (AID 1224886); also: nearly all actives have a fitted effect of over 50% in size; also: potency is read from the fitted curve at half-maximal effect; as to activity change, negative = cytotoxicity: top concentration of the series differs between compounds
In short: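 Luminescence generated by NanoLuc from substrate produced by living HEK293 cells served as the viability signal. Each value reflects the reading at its stated time point during continuous 40 h compound exposure at 37 C.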

[7] = qHTS RealTime-Glo MT Cell Viability Assay in HEK293 cells - 8 hour (AID 1224887); also: nearly all actives have a fitted effect of over 50% in size; also: potency is read from the fitted curve at half-maximal effect; as to activity change, negative = cytotoxicity: top concentration of the series differs between compounds
In short: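 Viable HEK293 cells reduce a cell-permeant prosubstrate; the product diffuses out and is consumed by NanoLuc in the medium to give light. Compounds went in after a 5 h incubation and plates were read over the treatment course.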

[8] = A CellTox Green Cytotoxicity Assay to monitor cytotoxicity in HEK293 cells - 16 hour (AID 1224888); also: nearly all actives have a fitted effect of over 35% in size; also: potency is read from the fitted curve at half-maximal effect
In short: as §1

[9] = qHTS RealTime-Glo MT Cell Viability Assay in HepG2 cells - 0 hour (AID 1224889); also: nearly all actives have a fitted effect of over 50% in size
In short: as §3

[10] = A CellTox Green Cytotoxicity Assay to monitor cytotoxicity in HepG2 cells - 8 hour (AID 1224890); also: nearly all actives have a fitted effect of over 45% in size; also: potency is read from the fitted curve at half-maximal effect
In short: as §2

[11] = qHTS assay to identify small molecule antagonists of the estrogen receptor alpha (ER-alpha) signaling pathway using the BG1 cell line in the presence of 0.1 nM 17-beta-estradiol - cell viability counter screen (AID 1259241); also: nearly all actives have a fitted effect of over 40% in size
In short: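 Estradiol-stimulated (0.1 nM) VM7Luc4E2 cells exposed to compounds 22 hr; viability measured by fluorescence of cleaved CellTiter-Fluor substrate after 30 min.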

[12] = qHTS assay to identify small molecule antagonists of the androgen receptor (AR) signaling pathway using the MDA cell line in the presence of 0.5 nM R1881 - cell viability counter screen (AID 1259242); also: nearly all actives have a fitted effect of over 45% in size
In short: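 Viability of MDA-kb2 cells was multiplexed with the luciferase AR readout; after 16 hr with compounds and R1881 at 0.5 nM final, CellTiter-Fluor fluorescence was recorded.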

[13] = biological target: Estrogen receptor (Homo sapiens) (UniProt P03372); experiment: qHTS assay to identify small molecule antagonists of the estrogen receptor alpha (ER-alpha) signaling pathway using the BG1 cell line in the presence of 0.1 nM 17-beta-estradiol (AID 1259244); also: nearly all actives have a fitted effect of over 50% in size
Chain of Estrogen receptor (Homo sapiens) (P03372 whole entry, looked up): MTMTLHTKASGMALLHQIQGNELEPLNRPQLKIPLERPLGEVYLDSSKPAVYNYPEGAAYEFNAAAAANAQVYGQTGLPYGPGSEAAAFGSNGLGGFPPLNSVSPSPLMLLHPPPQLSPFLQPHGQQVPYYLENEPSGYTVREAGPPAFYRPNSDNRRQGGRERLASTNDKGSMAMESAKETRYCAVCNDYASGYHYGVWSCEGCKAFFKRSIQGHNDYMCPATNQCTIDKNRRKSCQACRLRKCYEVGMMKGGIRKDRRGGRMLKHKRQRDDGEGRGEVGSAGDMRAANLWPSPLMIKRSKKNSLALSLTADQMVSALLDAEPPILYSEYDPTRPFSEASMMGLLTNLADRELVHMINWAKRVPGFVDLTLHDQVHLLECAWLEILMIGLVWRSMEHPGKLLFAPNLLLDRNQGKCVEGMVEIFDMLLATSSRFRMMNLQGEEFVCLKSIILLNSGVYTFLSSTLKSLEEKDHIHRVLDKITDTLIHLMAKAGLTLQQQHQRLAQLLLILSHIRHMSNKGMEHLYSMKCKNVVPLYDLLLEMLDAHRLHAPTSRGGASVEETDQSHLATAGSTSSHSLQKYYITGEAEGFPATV
In short: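 Estradiol at 0.1 nM (final) stimulates the endogenous ER-alpha of VM7Luc4E2 cells carrying an ERE-driven luciferase; compounds are co-incubated 22 h at 37C and luciferase output quantified by luminescence.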

[14] = qHTS assay to identify small molecule HDAC inhibitors (AID 1259364);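 also: wild-type HCT-116 cells with endogenous class I/II HDAC activity; top concentration of the series differs between compounds; nearly all actives have a fitted effect of over 45% in size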
In short: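 Read-out: luminescence of HDAC-Glo I/II reagent, 30 min RT, reflecting class I/II deacetylase activity in whole HCT-116 cells pre-exposed 2 h to DMSO-dissolved compounds.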

[15] = qHTS assay to identify small molecule HDAC inhibitors - cell viability counter screen (AID 1259365)
In short: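 After overnight seeding at 1,500 cells per well, wild-type HCT-116 cultures took up compounds in DMSO for 2hr at 37 C. Viable cell content came from luminescence with CellTiter-Glo.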

[16] = qHTS assay to identify small molecule antagonists of the sonic hedgehog signaling (Shh) pathway - cell viability counter screen (AID 1259367); also: nearly all actives have a fitted effect of over 55% in size
In short: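 After a 4 hr settling period, 3T3 Gli1-Luc cells were treated with DMSO-dissolved chemicals and conditioned medium, kept 24 hr at 37C in 5% CO2, and assayed for viability by CellTiter-Fluor fluorescence following 1 hr reagent incubation.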

[17] = qHTS assay to identify small molecule agonists of the sonic hedgehog signaling (Shh) pathway (AID 1259368; calls by dose curve;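 also: NIH/3T3-derived 3T3Gli1-Luc cells carrying a stable Gli1-driven firefly luciferase reporter; series mostly up to about 92 µM; nearly all actives have a fitted effect of over 15% in size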)
In short: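 A Gli1 transcriptional response element controlled firefly luciferase in 3T3Gli1-Luc cells. Compounds and a positive control were added 4 hr after plating, and cells were incubated a further 24 hr at 37 C before luminescence detection.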

[18] = qHTS assay to identify small molecule agonists of the sonic hedgehog signaling (Shh) pathway - cell viability counter screen (AID 1259366); also: nearly all actives have a fitted effect of over 50% in size
In short: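 Same-well cytotoxicity read. Gli1-Luc reporter 3T3 cells; compounds 24hr, 37C/5% CO2; CellTiter-Fluor fluorescence.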

[19] = qHTS assay to identify small molecule phospholipidosis (PLD) inducers (AID 1259344; active = well fitted curve in the direction sought with a large enough effect; an effect the other way counts as inactive or inconclusive)
In short: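 HepG2 cells grown on collagen I take up LipidTOX Red while exposed to compound for 24 h; after fixation they are imaged at 20x and pit metrics are extracted.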
% is scaled to controls: 0 for no effect and ±100 for the full control effect.

COC(=O)c1ccc2cc(C(=O)OC)ccc2c1
inactive: cytotoxicity increase [1] 1.19% [at 15.8 µM] | cytotoxicity [2] -8.67% [at 15.8 µM] | cytotoxicity increase [3] -17.5% [at 15.8 µM] | cytotoxicity increase [4] -0.0057% [at 15.8 µM] | activity change, negative = cytotoxic [5] 3.7% [at 15.8 µM] | activity change, negative = cytotoxicity [6] -1.22% [at 15.8 µM] | activity change, negative = cytotoxicity [7] 0.421% [at 15.8 µM] | activity change [8] 2.83% [at 15.8 µM, active compounds read high] | activity change, negative = cytotoxicity [9] 9.21% [at 15.8 µM] | cytotoxicity increase [10] -0.23% [at 15.8 µM] | activity change, negative = cytotoxicity [11] -8.86% [at 19 µM] | viability change, negative = cytotoxic [12] 1.72% [at 19 µM] | activity change, negative = inhibition [13] -28.1% [at 19 µM] | activity change, negative = inhibition [14] -8.76% [at 19 µM] | activity change, negative = cytotoxicity [15] -11% [at 19 µM] | viability change, negative = cytotoxic [16] -4.66% [at 19 µM] | activity change [17] 6.39% [at 18.9 µM, active compounds read high]

OCCN1CCN(CCO)CC1
inactive: Potency [1] | Potency [2] | Potency [3] | Potency [4] | outcome [5] | Potency [6] | Potency [7] | Potency [8] | Potency [9] | Potency [10] | Potency [11] | outcome [12] | Potency [14] | outcome [15] | Potency [18] | Potency [16] | Potency [17]

Cc1ccc([N+](=O)[O-])cc1Cl
inactive: Potency [1] | Potency [2] | Potency [3] | Potency [4] | outcome [5] | Potency [6] | Potency [7] | Potency [8] | Potency [9] | Potency [10] | Potency [11] | outcome [12] | Potency [14] | outcome [15] | Potency [18] | Potency [16]

CN(C)CC[C@@H](c1ccc(Cl)cc1)c1ccccn1
inactive: Potency [1] | Potency [2] | Potency [3] | Potency [4] | outcome [5] | Potency [6] | Potency [7] | Potency [8] | Potency [9] | Potency [10] | Potency [11] | outcome [12] | PLD induction [19] 19.5% [at 1.53 µM] | Potency [14] | outcome [15] | Potency [18] | Potency [16] | Potency [17]

CC1(C)S[C@@H]2[C@H](NC(=O)C(C(=O)O)c3ccccc3)C(=O)N2[C@H]1C(=O)O (some centres not stated)
inactive: Potency [1] | Potency [2] | Potency [3] | Potency [4] | outcome [5] | Potency [6] | Potency [7] | Potency [8] | Potency [9] | Potency [10] | Potency [11] | outcome [12] | outcome [19] | Potency [14] | outcome [15] | Potency [18] | Potency [17]

CCCC1CCC(=O)O1 (configuration not stated)
inactive: Potency [1] | Potency [2] | Potency [3] | Potency [4] | outcome [5] | Potency [6] | Potency [7] | Potency [8] | Potency [9] | Potency [10] | Potency [11] | outcome [12] | Potency [14] | outcome [15] | Potency [18] | Potency [16]

CCN(CC)C(=O)N(CC)CC
inactive: Potency [1] | Potency [2] | Potency [3] | Potency [4] | outcome [5] | Potency [6] | Potency [7] | Potency [8] | Potency [9] | Potency [10] | Potency [11] | outcome [12] | Potency [14] | outcome [15] | Potency [18] | Potency [16]

CCCCCCCCCCCCOCCOS(=O)(=O)O
active: Potency [1] 24.5 µM | Potency [3] 54.9 µM | Potency [4] 19.5 µM | Potency [8] 21.9 µM | Potency [10] 54.9 µM
inactive: Potency [2] | outcome [5] | Potency [6] | Potency [7] | Potency [9] | Potency [11] | outcome [12] | Potency [13] | Potency [14] | outcome [15] | Potency [18] | Potency [16] | Potency [17]

CC(C)(C)C1CCCCC1=O (configuration not stated)
inactive: Potency [1] | Potency [2] | Potency [3] | Potency [4] | outcome [5] | Potency [6] | Potency [7] | Potency [9] | Potency [10] | Potency [11] | outcome [12] | Potency [13] | Potency [14] | outcome [15] | Potency [16]

COc1cc(N)c(Cl)cc1C(=O)NC1CCN(Cc2ccccc2)CC1
inactive: Potency [1] | Potency [2] | Potency [3] | Potency [4] | outcome [5] | Potency [9] | Potency [10] | Potency [11] | outcome [12] | Potency [13] | outcome [19] | Potency [14] | outcome [15] | Potency [18]
active: Potency [6] 19 µM | Potency [7] 21.3 µM

CC(C)NC[C@@H](O)COc1cccc2ccccc12
inactive: Potency [1] | Potency [2] | Potency [3] | Potency [4] | outcome [5] | Potency [6] | Potency [7] | Potency [8] | Potency [9] | Potency [10] | outcome [12] | outcome [19] | Potency [14] | outcome [15] | Potency [16] | Potency [17]

CCC(=O)Nc1ccc(O)cc1
inactive: Potency [1] | Potency [2] | Potency [3] | Potency [4] | outcome [5] | Potency [6] | Potency [7] | Potency [8] | Potency [9] | Potency [10] | outcome [12] | Potency [13] | outcome [19] | Potency [14] | outcome [15] | Potency [18] | Potency [16] | Potency [17]

CC(=O)Nc1ccc(C)c(Cl)c1
inactive: Potency [1] | Potency [2] | Potency [3] | Potency [4] | outcome [5] | Potency [6] | Potency [7] | Potency [9] | Potency [10] | Potency [11] | outcome [12] | Potency [14] | outcome [15] | Potency [18] | Potency [16] | Potency [17]

O=C(O)C(=O)Cc1c[nH]c2ccccc12
inactive: Potency [1] | Potency [2] | Potency [3] | Potency [4] | outcome [5] | Potency [6] | Potency [7] | Potency [8] | Potency [10] | Potency [11] | outcome [12] | Potency [14] | outcome [15] | Potency [18] | Potency [16] | Potency [17]

— PubChem BioAssay (Tox21)
